The whole screen tested about 23,000 compounds, of which about 30 (0.1%) showed an effect of 50% or more. Shown is part of a subset that was picked to be rich in strong results. Potency and affinity values are given separately.

The assay deals with Pseudomonas aeruginosa. Conditions: Concentration 300 ug.mL-1; ASSAY_TEST Inhibition of Bacterial Growth; detection method Absorption (OD600); MEDIA CAMHB; plate type 384well; NBS; CORNING #3640; time 18 hr.
Usually Inhibition stands for the share of the control response that was lost under treatment. A higher Inhibition goes with a strong effect. Turning to `CCc1ccc(C2CNCCO2)cc1` (stereo unspecified), the Inhibition came to 46.05%.
